The source made the active and inactive calls. Unless noted, the rule behind the calls is not given here.
Assays:
[1] = tested on: Wnt5a (protein binding on small-molecule microarray); assay: small molecules binding Wnt5a protein – biophysical, small-molecule microarray, 635/667 nm fluorescence, primary screen (AID 1142); conditions: 635 nm fluorescence, higher = more signal;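 note: fluorescence read at 667 nm with signal to noise per printed feature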
[2] = ATP-based viability of Huh7 replicon cells – cell-based, CellTiter-Glo luminescence, basal, 48 h, cytotoxicity control for HCV replication inhibitor project, primary screen (AID 1143); conditions: higher = more signal, called active from +8 up or from −8 down;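 note: Huh7 hepatoma cells carrying a hepatitis C replication reporter with no stimulus; test concentration not given here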
[3] = Pseudomonas biofilm growth suppression – PAO1 strain, BacTiter-Glo luminescence, LB-PBS, primary screen (AID 1144); conditions: P. aeruginosa PAO1 biofilm, 12 h, higher = more signal
[4] = basal CRE-LacZ reporter activity in PC12 – cell-based, unstimulated, primary screen (AID 1145); conditions: no forskolin, luminescence, 4.5 h, higher = more signal, called active from +8 up or from −8 down
[5] = forskolin-driven CRE-LacZ activity in PC12 – cell-based, CRE-LacZ reporter, forskolin-stimulated, primary screen (AID 1146); conditions: luminescence, 4.5 h, higher = more signal, called active from +8 up or from −8 down;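 note: PC12 cells with 6xCRE LacZ reporter stimulated by forskolin 10 µM; beta-galactosidase reporter signal reflecting CREB driven transcription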
[6] = target: Streptavidin (Streptomyces avidinii) (UniProt P22629); assay: compounds binding control protein streptavidin – biophysical, small-molecule microarray, 635/667 nm fluorescence, artefact control for SMM compound annotation, primary screen (AID 1147); conditions: higher = more signal;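 note: signal reflects streptavidin binding to arrayed compounds as a control protein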
[7] = probe aInhba binding on compound microarray – biochemical, small-molecule microarray, 635/667 nm fluorescence, primary screen (AID 1148); conditions: higher = more signal;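 note: score merges 667nm spot fluorescence with signal-to-noise for antibody binding to printed compounds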
Torsin-1A (Homo sapiens) [8] = target: Torsin-1A (Homo sapiens) (UniProt O14656); assay: TOR1A wild-type binding on microarray – cell lysate, small-molecule microarray, lysate, 635/667 nm, primary screen (AID 1149); conditions: COS7 hTOR1A-WT lysate, 635 nm fluorescence, higher = more signal
Torsin-1A (Homo sapiens) [9] = target: Torsin-1A (Homo sapiens) (UniProt O14656); assay: torsin A mutant lysate binding on microarrays – cell lysate, small-molecule microarray, COS7 lysate, 635/667 nm fluorescence, primary screen (AID 1150); conditions: COS7 hTOR1A mutant lysate, 635 nm fluorescence, higher = more signal;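 note: score pools 667 nm emission and signal to noise measuring lysate protein binding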
[10] = tested on: Sonic hedgehog protein (Shh); assay: Sonic hedgehog microarray binding compounds – biochemical, small-molecule microarray, 635/667 nm fluorescence, primary screen (AID 1151); conditions: 635 nm fluorescence, higher = more signal;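 note: Shh protein binding to compounds spotted on small-molecule microarray slides; score combines spot fluorescence intensity with signal-to-noise across triplicate slides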

Sequence of Torsin-1A (Homo sapiens) (O14656 whole entry, looked up): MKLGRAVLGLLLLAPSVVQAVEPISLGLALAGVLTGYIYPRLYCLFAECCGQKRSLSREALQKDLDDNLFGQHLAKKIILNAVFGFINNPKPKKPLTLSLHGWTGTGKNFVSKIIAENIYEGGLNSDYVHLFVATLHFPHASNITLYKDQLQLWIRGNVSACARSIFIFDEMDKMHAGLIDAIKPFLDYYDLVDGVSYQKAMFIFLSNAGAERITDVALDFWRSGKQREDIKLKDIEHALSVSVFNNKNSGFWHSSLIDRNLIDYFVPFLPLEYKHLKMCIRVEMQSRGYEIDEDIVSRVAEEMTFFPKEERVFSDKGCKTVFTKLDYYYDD
Sequence of Streptavidin (Streptomyces avidinii) (P22629 whole entry, looked up): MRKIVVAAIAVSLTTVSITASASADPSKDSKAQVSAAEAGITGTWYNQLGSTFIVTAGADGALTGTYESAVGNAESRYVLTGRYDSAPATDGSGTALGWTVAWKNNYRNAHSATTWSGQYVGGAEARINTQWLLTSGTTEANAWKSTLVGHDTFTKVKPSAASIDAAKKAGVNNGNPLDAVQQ

Row | Structure (SMILES) | composite z-score [1] | z-score [2] | z-score [3] | z-score [4] | z-score [5] | composite z-score [6] | composite z-score [7] | composite z-score (Torsin-1A (Homo sapiens) [8]) | composite z-score (Torsin-1A (Homo sapiens) [9]) | composite z-score [10]
1 | COCCOC(=O)N1C(=O)[C@@]2(c3cc(C#CC4=CCCCC4)ccc31)[C@H](C(=O)N1CCc3cc(OC)c(OC)cc3C1)[C@H]1C(=O)O[C@H](c3ccccc3)[C@H](c3ccccc3)N1[C@@H]2c1ccc(O)cc1 | 0.718 | -0.447 (inactive) | 0.108 (inactive) | -0.321 (inactive) | -0.539 (inactive) | 1.85 | 0.467 | 0.544 | 1.23 | 1.67
2 | CC(=O)n1cc(C(O)C2C=CC3C(=O)N(c4ccccc4)C(=O)C3N2Nc2ccccc2F)c2ccccc21 (stereo not given) | -0.296 | -3.27 (inactive) | -1.69 (inactive) | -0.172 (inactive) | 0.499 (inactive) | 0.0289 | -0.157 | -0.561 | 0.495 | -0.813
3 | COc1ccc(CCNC(=O)[C@@]2(Sc3ccc(C)cc3)CC(=O)N(C(C)C)[C@@H]2c2ccc(CO)cc2)cc1 | -1.02 | -0.583 (inactive) | 0.305 (inactive) | 1.56 (inactive) | -0.519 (inactive) | -0.621 | -0.137 | 0.939 | 0.122 | -1.6
4 | Cc1c(NC(=O)/C(C#N)=C/c2ccc(Cl)cc2)c(=O)n(-c2ccccc2)n1C | -0.159 | -1.62 (inactive) | -1.04 (inactive) | -0.374 (inactive) | -1.64 (inactive) | 1.33 | -0.0259 | 0.34 | 0.407 | -0.217
5 | CN1C(=O)C2C=CC(C(O)c3ccc(-c4ccccc4)s3)N(Nc3ccccc3)C2C1=O (stereo not given) | -0.24 | 0.809 (inactive) | -0.46 (inactive) | 0.429 (inactive) | -0.666 (inactive) | 2.23 | 0.395 | 0.0922 | 0.271 | -0.212
6 | C=CC[C@]1(C(=O)N(C)C)COC(c2ccc(OCCCO)cc2)=N1 | 1.07 | -1.88 (inactive) | -1.15 (inactive) | 2.5 (inactive) | -1.45 (inactive) | 2.12 | 0.3 | 0.577 | 1.85 | -0.174
7 | COC(=O)[C@@]1(CCC(=O)OC(C)(C)C)N=C(c2ccc(OCCCO)cc2)O[C@H]1c1ccccc1CN=[N+]=[N-] | 0.113 | -2.35 (inactive) | -0.0281 (inactive) | 1.94 (inactive) | -1.55 (inactive) | -0.139 | 0.241 | -0.193 | 0.261 | 0.339
8 | COC(=O)c1c(CC[C@@H](CO)NC(=O)N[C@@H](Cc2ccccc2)Cn2cc(-c3cncn3C)nn2)oc(C(C)=O)c1C(=O)OC | -0.245 | -3.29 (inactive) | -0.662 (inactive) | -0.491 (inactive) | -0.566 (inactive) | -0.0808 | 0.0872 | 0.443 | 1.26 | 1.75
9 | C=CCC(OC(C)=O)[C@@H]1[C@@H](N(Cc2ccc(-c3ccccc3)cc2)C(=O)c2cccc3ccccc23)c2cc(OCCCO)ccc2N1C(=O)c1ccc2ccccc2c1 (stereo not given in full) | 0.0959 | -1.61 (inactive) | 0.41 (inactive) | -0.155 (inactive) | 0.108 (inactive) | 0.144 | 0.0219 | -0.0928 | 0.0249 | 0.156
10 | COc1ccc([Si](C)(C)[C@H]2[C@H](CCO)O[C@@]3(C(=O)N(Cc4ccc(N5CCOC5=O)cc4)c4ccccc43)[C@@H]2C)cc1 | -0.159 | -3.29 (inactive) | -0.232 (inactive) | 2.2 (inactive) | -2.06 (inactive) | 0.346 | -0.0791 | 0.216 | 0.0362 | 0.397
11 | NCCCC[C@@H]1NC(=O)[C@H]2C[C@@H](C(=O)NCc3ccc(F)cc3)[C@@H](c3cccc(OCCO)c3)N2C1=O | 0.334 | -0.262 (inactive) | -0.862 (inactive) | 0.0084 (inactive) | -0.583 (inactive) | -0.0648 | 0.122 | 0.608 | 1.48 | 2.07
12 | CN(C)C(=O)[C@@]1(CCS(=O)(=O)c2ccccc2)N=C(c2ccc(OCCCO)cc2)O[C@H]1c1ccccc1N=[N+]=[N-] | 1 | -3.2 (inactive) | 1.75 (inactive) | 0.447 (inactive) | -1.37 (inactive) | 1.82 | 0.0569 | 0.155 | 0.797 | -0.337
13 | C=CCOC(=O)[C@H]1[C@@H]2C(=O)O[C@@H](c3ccccc3)[C@@H](c3ccccc3)N2[C@@H](c2ccc(OCCOC(=O)[C@@H]3C[C@@H]4C(=O)N[C@@H](CC(C)C)C(=O)N4[C@@H]3c3ccc(O)cc3)cc2)[C@]12C(=O)Nc1ccc(I)cc12 | 0.15 | -0.901 (inactive) | -1.3 (inactive) | 0.281 (inactive) | 0.318 (inactive) | 0.149 | -0.0791 | 0.637 | 1.22 | 1.91
14 | CC(C)CNC(=O)[C@@H]1c2ccccc2C(=O)N(CC23CC4CC(CC(C4)C2)C3)[C@H]1c1ccc(CO)cc1 | 0.0626 | -3.74 (inactive) | -1.44 (inactive) | -0.206 (inactive) | -0.401 (inactive) | 0.524 | -0.212 | -0.218 | 0.546 | 0.354
15 | C=CCC(OC(C)=O)[C@@H]1[C@@H](N(Cc2cccc3ccccc23)C(=O)c2cccc3ccccc23)c2cc(OCCCO)ccc2N1C(=O)Cc1ccc2ccccc2c1 (stereo not given in full) | -0.0137 | -1.61 (inactive) | 0.576 (inactive) | -0.36 (inactive) | 0.272 (inactive) | -0.166 | 0.0497 | -1.07 | -0.736 | 0.882
16 | CCCC=C(CCC)[C@@H](NC(=O)c1ccco1)c1ccc(C(=O)OC)cc1 | 0.22 | -3.84 (inactive) | 0.737 (inactive) | 0.0143 (inactive) | 0.514 (inactive) | 1.92 | 0.218 | 0.0918 | 0.918 | -0.276
17 | N[C@@H](Cc1ccccc1)Cn1cc(C2(O)CCCCC2)nn1 | -0.0937 | 0.08 (inactive) | 0.683 (inactive) | -0.244 (inactive) | 0.766 (inactive) | 0.984 | -0.0494 | 0.0636 | -0.0257 | -0.219
18 | CCOC(=O)C[C@H]1[C@H](OC(=O)c2ccc(C(=O)c3ccccc3)cc2)[C@@H](NC(=O)c2ccc3ccccc3c2)c2cc(OCCCO)ccc2N1C(=O)c1ccc2ccccc2n1 | 0.289 | 0.311 (inactive) | -0.0217 (inactive) | -0.244 (inactive) | -0.643 (inactive) | 0.129 | -0.0774 | 0.182 | 0.819 | 0.94
19 | CC(C)CNC(=O)[C@@H]1c2ccccc2C(=O)N(C(C)C)[C@H]1c1ccc(CO)cc1 | 0.0274 | -1.93 (inactive) | -0.753 (inactive) | -0.179 (inactive) | -0.739 (inactive) | -1.16 | -0.0986 | 1.13 | 0.0411 | 0.35
20 | CCOC(=O)C1=CC[C@@H](c2ccccc2)N(S(=O)(=O)C[Si](C)(C)C)[C@H]1c1ccccc1 | 0.389 | -2.78 (inactive) | -0.667 (inactive) | -0.63 (inactive) | 1.56 (inactive) | 1.48 | 0.127 | 0.899 | 0.799 | 0.257
21 | CC(=O)NCCCC[C@@H]1NC(=O)[C@H]2C[C@@H](C(=O)NCCCCCC[N+](C)(C)C)[C@@H](c3ccc(O)cc3)N2C1=O | -0.127 | -0.385 (inactive) | -1.42 (inactive) | -1.35 (inactive) | -0.665 (inactive) | -0.448 | 0.0857 | 1.4 | 1.75 | 2.1
22 | [N-]=[N+]=NCc1ccccc1C[C@]1(C(=O)NCc2ccccc2)N=C(c2ccc(OCCCO)cc2)O[C@H]1c1ccccc1CN=[N+]=[N-] | 0.477 | -4.58 (inactive) | -0.333 (inactive) | 1.27 (inactive) | -1.73 (inactive) | 0.208 | 0.237 | 0.135 | 0.623 | -0.603
23 | CC(C)C[C@H]1NC(=O)[C@@]23C(=O)N[C@@H](Cc4ccccc4)C2[C@H](C)[C@@]2(C)O[C@H]2C3/C=C/C/C=C\CNC(=O)[C@@H]2CCCN2C1=O (stereo not given in full) | 0.275 | -0.264 (inactive) | 0.341 (inactive) | 0.13 (inactive) | 0.865 (inactive) | -0.362 | -0.0471 | -0.056 | -0.0683 | 1.55
24 | CN(C)C(=O)[C@]1(Cc2ccccc2)N=C(c2ccc(OCCCO)cc2)O[C@@H]1c1ccccc1 | 0.0831 | -3.35 (inactive) | 0.18 (inactive) | 1.24 (inactive) | 0.14 (inactive) | 0.589 | 0.0184 | 0.193 | 0.71 | -0.46
25 | O=C1NC(=O)C2C1C=CC(C(O)c1ccc(F)cc1)N2Nc1ccccn1 (stereo not given) | -0.138 | 0.74 (inactive) | -1.36 (inactive) | -0.136 (inactive) | 0.0662 (inactive) | -0.0345 | -0.0645 | 0.286 | 0.0123 | 0.123
26 | Cc1ccc(S(=O)(=O)N2[C@@H](c3ccccc3)C(C(=O)O)=CC[C@H]2c2ccc(C#N)cc2)cc1 | 0.111 | -0.478 (inactive) | -0.236 (inactive) | -0.275 (inactive) | -0.551 (inactive) | 0.0546 | -0.148 | 0.834 | 2.1 | -0.133
27 | CN(C)CCCC[C@@H]1NC(=O)[C@@H]2C[C@H](C(=O)NCCCCCCNC(=O)CS)[C@H](c3cccc(OCCO)c3)N2C1=O | 0.152 | 0.425 (inactive) | -0.332 (inactive) | -0.256 (inactive) | -0.995 (inactive) | -0.149 | -0.0471 | 0.77 | 0.702 | 0.919
28 | COc1ccc(NN2C(C(O)c3ccc(OC)cc3)C=CC3C(=O)N(C4CCCCC4)C(=O)C32)cc1 (stereo not given) | 0.219 | -0.914 (inactive) | -0.257 (inactive) | -0.163 (inactive) | -0.211 (inactive) | 0.964 | -0.0313 | 0.118 | 0.202 | 0.0867
